TNF necrop inh – inhibitors of TNF-alpha induced necroptosis in Jurkat FADD-/- cells; 0.068% of 220,000 active; activation (protection from cell death), % at 10 µM; AID 463075; Jurkat FADD-/- TNF necroptosis rescue, ATP luminescence, 24 h; 0 = TNF only, 100 = no-TNF cells;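 active means activation, meaning protection from cell death, of at least 50% relative to plate controls; inactive means activation below 50%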;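 further: necroptosis triggered by 40 ng/mL TNF-alpha added together with compound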
Mcl1 Bid PPI – Mcl-1/Bid interaction inhibition; Q07820; TR-FRET Mcl-1/Bid-Dy647 peptide binding, 1536-well; inhibition, % at 21.7 µM; 0.97% of 220,000 active; AID 1021;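 active means compounds that cut the binding signal by more than half at the single screening dose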;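 further: His-tagged Mcl-1 with europium anti-His antibody binding Bid BH3 peptide; 0% = Mcl-1 plus peptide wells and 100% = peptide-only wells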
Target sequence (Q07820 whole entry, looked up): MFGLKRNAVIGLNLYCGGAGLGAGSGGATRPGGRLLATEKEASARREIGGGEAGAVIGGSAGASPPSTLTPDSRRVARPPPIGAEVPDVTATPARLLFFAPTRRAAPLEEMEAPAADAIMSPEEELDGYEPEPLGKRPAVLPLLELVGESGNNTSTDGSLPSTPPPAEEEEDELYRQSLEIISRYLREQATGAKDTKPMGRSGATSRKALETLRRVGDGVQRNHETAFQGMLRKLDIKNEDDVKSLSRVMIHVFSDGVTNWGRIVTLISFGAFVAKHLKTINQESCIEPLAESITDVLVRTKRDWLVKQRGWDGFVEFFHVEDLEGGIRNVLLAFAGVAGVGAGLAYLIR
L929 necroptosis – blocks zVAD induced death of L929 cells | L929 zVAD necroptosis rescue, ATP luminescence, 24 h; with zVAD 60 µM | viability rescue, % at 10 µM | 0.38% of 220,000 active | AID 1377;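 active means activation, scaled between plate controls, above about 75%, limit read from the data; inactive means activation under that limit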;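 further: 0% = zVAD with DMSO and 100% = DMSO alone without zVAD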
Mcl1 Noxa PPI – Mcl-1/Noxa interaction inhibition; AID 1022; inhibition, % at 21.7 µM; TR-FRET Mcl-1/Noxa peptide binding, 2 h; 1.5% of 220,000 active; Q07820;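 active means compounds that cut the protein-peptide binding signal by more than 50% relative to plate controls in a single-dose test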;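 further: His-tagged Mcl-1 with rhodamine Noxa BH3 peptide and terbium anti-His antibody; 0% = Mcl-1 plus Noxa peptide wells and 100% = peptide-only wells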
Mcl-1 Bim block – human Bim-Mcl-1 interaction inhibition; inhibition, % at 10 µM; Bead-based flow cytometry, Bim peptide-Mcl-1 binding; 0.1% of 190,000 active; in the data active means inhibition above about 40%;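 further: 0% = no compound tracer wells and 100% = peptide blocker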
MCL1-BIM inh – inhibitors of human MCL1 binding to BIM-BH3 peptide; Q07820; GST-MCL1 / FITC-Bim-BH3 fluorescence polarization; 0.68% of 320,000 active; inhibition, % at 10.9 µM;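 active means inhibition above the mean inhibition of all tested compounds plus 3 SD, set per campaign, cut at about 40% in these data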;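 further: 0% = DMSO wells and 100% = unlabeled Bim-BH3 peptide control; higher means more loss of mP so more displacement of Bim peptide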
Numbers without * were called inactive; nt = no result given. Hits are enriched below; roughly 2.4% of the tested compounds scored in any of these assays.

SMILES | TNF necrop inh | Mcl1 Bid PPI | L929 necroptosis | Mcl1 Noxa PPI | Mcl-1 Bim block | MCL1-BIM inh
C[C@@H]1O[C@@H](O[C@H]2[C@H](O)[C@@H](O)[C@H](Oc3c(-c4ccc(O)c(O)c4)oc4cc(O)cc(O)c4c3=O)O[C@@H]2CO)[C@H](O)[C@H](O)[C@H]1O | nt | nt | nt | nt | nt | 18.2
CCOc1ccc(OCCC(=O)N(CCC(C)C)c2c(N)n(Cc3ccccc3)c(=O)[nH]c2=O)cc1 | nt | nt | nt | nt | nt | 5.1
Cc1cc2cc(CNC(=O)C(C)Oc3ccccc3)ccc2n1C (stereo not given) | -2.6 | -53.1 | -0.3 | 8.6 | nt | 41.3*
Cc1ccc2c(c1)N/C(=C(\C=C(/Cl)[N+](=O)[O-])[N+](=O)[O-])N2 | -1.3 | 10.2 | -0.7 | 59.4* | 0.0 | 5.0
O=C(CCSc1ccc(Cl)cc1)c1ccco1 | nt | nt | nt | nt | nt | 14.9
O=C(Nc1ccc2c(c1)OCO2)c1cnccn1 | -0.3 | -42.6 | 2.7 | 2.2 | -1.0 | -3.1
O=C1c2cccc3cccc(c23)C(=O)N1/N=C/c1ccc(O)cc1O | 2.5 | 28.1 | 0.7 | 59.6* | -3.0 | 2.5
Cc1ccc(-c2cc(C(=O)Nc3nccs3)c3ccccc3n2)o1 | -0.9 | -5.2 | 1.3 | 67.3* | -1.0 | 14.5
O=C(Nc1nnc(-c2ccc(F)cc2)o1)c1ccc(S(=O)(=O)N2CCOCC2)cc1 | nt | nt | nt | nt | nt | 5.1
CC1(C(=O)N(CC(=O)NC2CCCC2)Cc2ccco2)CC(=O)N=C2C=CC=CN21 (stereo not given) | 0.7 | -22.4 | 1.2 | -6.4 | 41.0* | 15.8
COc1ccc(O)c(N)c1 | -7.5 | -46.7 | 1.8 | 89.5* | 6.0 | nt
Nc1cc2nn(-c3ccccc3)nc2cc1Cl | -1.1 | -82.8 | 1.1 | 65.9* | 0.0 | nt
O=C(COC(=O)COc1ccc(Br)cc1)Nc1ccc2c(c1)OCCO2 | nt | nt | nt | nt | nt | -2.3
COc1ccc(OC)c(NC(=O)Nc2ccc3c(c2)OCO3)c1 | nt | nt | nt | nt | nt | -0.5
CCOC(=O)N1CCN(c2c(NCCCN(CC)Cc3ccccc3)c(=O)c2=O)CC1 | -0.4 | -48.7 | 0.6 | 76.5* | 8.0 | 3.3
Cc1cc(-c2nn(-c3ccccc3)cc2/C=C2\SC(N)=NC2=O)ccc1OC(C)C | 2.0 | 0.0 | 15.6 | -2.7 | 94.0* | -5.5
Cc1c(-n2c(O)c(C3=c4ccccc4=NC3=O)sc2=S)c(=O)n(-c2ccccc2)n1C | 0.7 | 31.7 | 1.1 | 52.9* | -1.0 | 16.3
N/C(=N\OC(=O)CC1CCCCC1)c1ccncc1 | 1.2 | 1.9 | -0.5 | 0.9 | 11.0 | -7.8
CN1/C(=C/C2CC(=O)N(c3cccc4ccccc34)C2=O)C(C)(C)c2ccccc21 (stereo not given) | 0.6 | -38.3 | 0.5 | 53.9* | 0.0 | -66.6
CCCCOc1ccc(C(=O)N/C(=C\c2ccc([N+](=O)[O-])cc2)C(=O)OCc2ccco2)cc1 | 2.1 | -7.5 | 0.8 | 7.0 | 58.0* | -6.2
CCOc1ccccc1C(=O)NC1CC2CCCC(C1)N2C1CC1 (stereo not given) | -4.3 | 2.4 | -0.2 | 7.5 | 42.0* | -9.1
O=C(CN1CCN(CCN2C(=O)c3cccc4cccc(c34)C2=O)CC1)c1ccc(F)cc1 | -8.6 | 97.8* | -0.3 | 18.2 | -1.0 | 11.6
CC(=O)c1cccc(NC(=O)/C(=C/c2ccncc2)NC(=O)c2ccccc2)c1 | nt | nt | nt | nt | nt | 4.1
O=C(NC(=S)Nc1cc(S(=O)(=O)N2CCOCC2)ccc1N1CCOCC1)C1CCCC1 | 2.7 | -38.4 | 0.5 | 6.6 | 0.0 | 6.2
Oc1ccc(-c2csc(-c3ccccc3)n2)cc1O | -12.6 | -49.8 | 13.6 | 61.8* | 0.0 | 20.3
SMILES | TNF necrop inh | Mcl1 Bid PPI | L929 necroptosis | Mcl1 Noxa PPI | Mcl-1 Bim block | MCL1-BIM inh
CCCCc1ccc(-c2csc(/C(C#N)=C\c3ccc(C)o3)n2)cc1 | 0.3 | -8.6 | 0.0 | -11.7 | -2.0 | -3.9
CC(=O)Nc1cccc(NC(=S)Nc2cccc(Cl)c2Cl)c1 | -0.4 | -45.5 | 3.2 | 18.2 | 0.0 | 3.6
C/C=C/c1ccc(OCCCNC(C)CC)c(OC)c1 (stereo not given) | 0.3 | 59.1* | -1.3 | 8.0 | -4.0 | -6.0
COc1cccc(-c2cc(C(=O)NC3CC3)c3ccccc3n2)c1 | nt | nt | nt | nt | nt | 0.4
CSc1cccc(NC(=O)CN(C)S(=O)(=O)c2ccccc2)c1 | -0.8 | 72.1* | 0.5 | -17.9 | 0.0 | 10.9
CN1CCN(c2ccc([N+](=O)[O-])cc2/C=N/NC(=O)c2ccc(F)cc2)CC1 | 2.1 | 0.3 | -1.2 | 74.6* | -1.0 | nt
Cc1ccc2nc(N3C(=O)C(O)=C(C(=O)c4cc5ccccc5o4)C3c3cccs3)sc2c1 (stereo not given) | -4.1 | -25.1 | 1.4 | 70.0* | 2.0 | 10.0
Nc1nnnn1/N=C/C=C/c1ccccc1 | 0.1 | -1.5 | 1.1 | 6.8 | 1.0 | 7.8
O=[N+]([O-])c1ccc(N/N=C/c2ccc(O)c(O)c2O)c(S(=O)(=O)N2CCOCC2)c1 | -5.4 | -44.8 | 0.8 | 103.7* | 12.0 | nt
O=C(NC1CCSc2ccccc21)c1cccc(S(=O)(=O)N2CCOCC2)c1 (stereo not given) | nt | nt | nt | nt | nt | -6.0
COc1ccc(/C=N/NC(=O)c2nn(-c3ccc(Cl)cc3)c(=O)c3c(N)scc23)cc1 | -2.7 | -17.1 | -0.8 | 57.2* | 0.0 | 32.6
CC(=O)C(C(c1ccccc1)c1c[nH]c2ccccc12)[N+](=O)[O-] (stereo not given) | nt | nt | nt | nt | nt | -1.8
COc1ccc(C(=O)N/N=C/c2ccc(OC(=O)c3cccc4ccccc34)c([N+](=O)[O-])c2)cc1 | -2.5 | 10.0 | 0.2 | 50.9* | -8.0 | 13.4
COc1cccc(-c2cccc(NC(=O)C3CCN(Cc4cnn(C)c4)CC3)c2)c1 | nt | nt | nt | nt | nt | -3.8
Cc1nccn1CC(O)COc1ccccc1 (stereo not given) | 0.8 | 2.1 | -1.2 | 4.3 | 1.0 | 3.6
CCC(=O)N1CCN(CCN=CC2=C(O)CC(c3ccc(OC)cc3)CC2=O)CC1 (stereo not given) | 0.4 | -10.8 | nt | -3.5 | -3.0 | -1.2
CCN1CCN(C(c2cccs2)C(C)NC(=O)c2cccc(OC)c2OC)CC1 (stereo not given) | 0.7 | -43.1 | -1.0 | 52.2* | -5.0 | 4.2
COc1ccc(/C=C2\C(=O)N(c3c(Cl)cc(Cl)cc3Cl)N=C2NC(=O)c2cccc([N+](=O)[O-])c2)cc1 | -0.2 | 24.3 | 2.1 | 106.4* | 0.0 | 5.7
COc1ccc(S(=O)(=O)N(C)CC(=O)NCc2ccco2)cc1OC | nt | nt | nt | nt | nt | 1.0
CCN(CC)c1ccc(Nc2nc(-c3cccnc3)cs2)cc1 | nt | nt | nt | nt | nt | 8.2
CN(C(=O)c1ccno1)c1nnc(-c2cnccn2)s1 | -1.9 | -29.2 | 0.0 | -17.0 | -1.0 | 6.6
CCC(=O)N1CCCc2cc(S(=O)(=O)N3CCN(c4ccccc4F)CC3)ccc21 | -5.3 | 6.4 | 0.6 | 65.2* | 1.0 | 1.2
CCOC(=O)CN1C(=O)S/C(=C\c2ccc(-c3cccc(C(=O)O)c3C)o2)C1=O | nt | nt | nt | nt | nt | -4.0
COc1ccc(CCNC(=O)C(NS(=O)(=O)c2cccc3nsnc23)C(C)C)cc1OC (stereo not given) | nt | nt | nt | nt | nt | -0.2

Bioassay records (PubChem)
